The record followed here is PubChem BioAssay.

The structures appear in SMILES notation. Values without a mark were called inactive. No rule for the calls is given here.

For this assay, the target named is Pantothenate synthetase (Mycobacterium tuberculosis (strain ATCC 25618 / H37Rv)) (UniProt P9WIL5). Nature of the assay: Recombinant Mtb pantothenate synthetase (PanC) inhibitors, coupled enzyme, confirmatory (AID 375).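 Also: 0% = full reaction with vehicle and 100% = no enzyme background.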 Conditions: coupled enzyme assay; at 10 µM, active compounds read high.
Chain of Pantothenate synthetase (Mycobacterium tuberculosis (strain ATCC 25618 / H37Rv)) (P9WIL5 whole entry, looked up): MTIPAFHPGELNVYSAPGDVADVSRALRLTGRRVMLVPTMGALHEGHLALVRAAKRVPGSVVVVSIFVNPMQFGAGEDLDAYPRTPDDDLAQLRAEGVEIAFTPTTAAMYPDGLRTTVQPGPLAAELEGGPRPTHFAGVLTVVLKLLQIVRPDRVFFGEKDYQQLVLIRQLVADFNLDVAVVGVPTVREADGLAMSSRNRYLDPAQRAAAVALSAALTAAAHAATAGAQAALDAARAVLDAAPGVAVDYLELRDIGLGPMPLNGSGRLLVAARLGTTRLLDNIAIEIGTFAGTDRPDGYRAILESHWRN

For `CCOC(=O)c1sc(C)c2c(=O)n(CC)nnc12`, the inhibition is 0%.
For `Cc1cc2c(cc(C(=O)OCC(=O)NCc3cccs3)n2C(C)C)o1`, the inhibition was 0%.
For `COc1ccc(-n2c(=O)[nH]cc(C(=O)Nc3ccc(NC(C)=O)cc3)c2=O)cc1`, the inhibition is 6%.
As to `CCC(C(=O)NC(C)CCc1ccco1)n1nc(C)n2c(cc3occc32)c1=O` (configuration not stated), the inhibition is 0%.
To `O=C(CCN1CCOCC1)Nc1ccc2c(c1)CCC2` belongs 4%; to `Cc1cc(NCCN2CCCCC2)n2c(nc3ccccc32)c1C#N`, 14%.
On to `CNC(=O)CC(C(=O)O)c1ccc(OCC(C)C)cc1` (configuration not stated), for which the inhibition is 1%.
In the case of `COc1ccc(NC(=O)CSc2nnc(Cc3cccn3C)n2-c2ccc(F)cc2)cc1`, the inhibition is 0%.
Consider `Cc1c(O)c(CN2CCCC(C)C2)cc2c3c(c(=O)oc12)CCC3` (configuration not stated), for which the inhibition is 9%.
To `COc1ccc2[nH]c(=O)c(CN(Cc3cccs3)S(=O)(=O)c3cccc4nsnc34)cc2c1` belongs 0%; to `COc1cc2c(c(OC)c1)C(c1ccncc1)CC(=O)N2` (configuration not stated), 0%.
With `CC1CCN(S(=O)(=O)c2ccc3[nH]c(=O)cc(C(=O)O)c3c2)CC1`, the inhibition was 0%.
The result for `O=C(O)COc1ccc2occ(C(=O)c3ccccc3)c2c1` reads 0%; that for `O=C(CCC(=O)N1CCc2ccccc2C1)N1CCN(S(=O)(=O)c2ccccc2)CC1`, 0%; that for `O=C(c1ccccc1)c1ccncc1`, 10%.
To `O=C(CN1CCN(Cc2ccccc2)CC1)Nc1ccc(Cl)cn1` belongs 3%; to `C=CCNC(=O)CSc1ccc(Cl)cc1`, 0%; to `COc1ccccc1OCCSc1nc2ccccc2c(=O)[nH]1`, 0%.
The result for `Cc1ccc2[nH]c(=O)c(-c3noc(-c4ccncc4)n3)cc2c1` reads 2%.
Regarding `O=S(=O)(c1ccccc1)N1CCN(C2CCCCCCC2)CC1`, the inhibition is 8%.
As to `COc1ccc(-c2nnc3sc(C(C)N4C(=O)c5ccccc5C4=O)nn23)cc1` (configuration not stated), the inhibition was 0%.
In the case of `CC(C)(O)C1=NOC(c2ccccc2)C1` (configuration not stated), the inhibition is 0%.
In the case of `COC(=O)Nc1ccccc1C(=O)N1CCCCC1`, the inhibition was 0%.
As for `NC(=O)C1(N2CCCCC2)CCN(C(=O)Nc2ccccc2C(F)(F)F)CC1`, the inhibition was 1%.
As to `O=C(CSc1nc2ccccc2o1)Nc1ccccc1`, the inhibition was 0%.
Take `COc1ccc(C2C(C#N)=C(N)OC3=C2C(=O)CC(C)C3)c(OC)c1OC` (configuration not stated): the inhibition was 0%.
To `CCC1(CC)NC(=O)NC1=O` belongs 0%; to `Cc1c(NS(=O)(=O)c2ccc3c(c2)n(C)c(=O)n3C)c(=O)n(-c2ccccc2)n1C`, 2%.
As for `O=C(Nc1ccc(Cl)cc1)C1CC=CCC1C(=O)OCC(F)(F)C(F)F` (configuration not stated), the inhibition was 0%.
On to `COc1cccc(-c2nnc(NC(=O)Cc3cccs3)s2)c1`, for which the inhibition was 0%.
For `Cc1csc2nc(CNC(=O)c3ccco3)cn12`, the inhibition is 0%.
Take `COc1ccc(C2=NOC(C(=O)NCc3ccc(F)cc3)C2)cc1OC` (configuration not stated): the inhibition is 0%.
On to `COCCn1nnnc1C(c1ccc(OC)cc1)N1CCN(c2ccccc2F)CC1` (configuration not stated), for which the inhibition was 0%.
Turning to `Cc1cccc(CC2CC(=O)N(c3ccccc3)C2=O)c1` (configuration not stated), the inhibition was 0%.
For the compound `CCOC(=O)N1CCN(C(=O)CSc2cc(C)nc3c(-c4ccccc4OC)c(C)nn23)CC1`, the inhibition was 0%.
`CCC(=O)N1CCc2cc(Br)cc(S(=O)(=O)CCC(=O)NCC3CCCO3)c21` (configuration not stated): the inhibition was 0%.
As to `O=C(c1cn(-c2ccccc2)nc1-c1cccs1)N1CCN(c2ccccn2)CC1`, the inhibition was 2%.
To `CC(C)(C)OC(=O)N1CCC(C(=O)N[C@H](Cc2ccccc2)C(=O)O)CC1` belongs 0%; to `O=C(O)c1cccc(CN2C(=O)SC(Nc3ccccc3)C2=O)c1` (configuration not stated), 4%; to `CCN(C(=O)c1cc(Cl)ccc1OC)c1ccccc1`, 0%.
On to `O=C1CCCC2=C1C1(CCCC1)N=C(Nc1nc3ccccc3s1)N2`, for which the inhibition is 10%.
For the compound `Cc1c(C#N)c(N)c(C(=O)c2ccccc2)n1Cc1ccccc1`, the inhibition was 0%.
In the case of `O=C(CCNS(=O)(=O)c1cccs1)Nc1ccccc1F`, the inhibition is 3%.
Regarding `Cc1ccc(S(=O)(=O)NC(C)C(=O)Nc2ccc(C(N)=O)cc2)cc1` (configuration not stated), the inhibition was 0%.
For `CCOc1cc2[nH]c(=S)n(CC3CCCO3)c(=O)c2cc1OCC` (configuration not stated), the inhibition is 9%.
As for `C=CCOc1ccc(/C(CC)=N/O)c(OC)c1`, the inhibition is 0%.
The result for `CCOc1ccccc1NC(=O)CCSc1nc2n[nH]c(C)c2c(=N)n1-c1ccccc1Cl` reads 10%.
